CIT2-GFP yeast = modulators of CIT2-GFP expression in yeast, primary screen, S. cerevisiae, GFP fusion, multiplex flow cytometry, MLPCN library | S. cerevisiae CIT2-GFP strain, 3 h; 100 means same as DMSO wells | GFP response vs DMSO, % at 10 µM | 0.065% of 320,000 active;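 active = GFP response relative to DMSO above a set limit, near the screen mean plus 3 SD, cut at about 150% in these data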;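 note: ratio of well median GFP fluorescence to mean of DMSO wells on the plate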
MEP2-GFP yeast = modulators of MEP2-GFP levels in yeast, primary screen, S. cerevisiae, multiplex flow cytometry, MLPCN library | S. cerevisiae MEP2-GFP strain, 3 h; 100% = DMSO control level | GFP response vs DMSO, % at 10 µM | 0.51% of 330,000 active | AID 2016, 2009;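 active = GFP response versus DMSO above a set limit, roughly screen mean plus 3 SD, cut at about 180% in these data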;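 note: median GFP fluorescence of the barcode-gated MEP2-GFP cells per well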
RPL19A TOR yeast = RPL19A-GFP expression modulators in yeast, primary screen, cell-based, S. cerevisiae, multiplex flow cytometry, MLPCN | S. cerevisiae RPL19A-GFP strain, 3 h; active compounds read low | percent response vs DMSO, % at 10 µM | 0.3% of 330,000 active | AID 2025, 2009;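 active = percent response vs DMSO below 50%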;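 note: median channel GFP fluorescence of the barcoded RPL19A-GFP strain; lower means less RPL19A-GFP as with rapamycin TOR inhibition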
AGP1-GFP MLPCN = modulators of AGP1-GFP expression in yeast TOR pathway, primary screen, cell-based, multiplex flow cytometry, S. cerevisiae, MLPCN library. 3 h; GFP as percent of DMSO wells. GFP response vs DMSO, % at 10 µM. 0.02% of 320,000 active;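 active = GFP response relative to DMSO above a set limit, near screen average plus 3 SD, cut at about 150% in these data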;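 note: median GFP channel fluorescence of the gated AGP1 strain per well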
LAP4 TOR yeast = modulators of LAP4-GFP expression in yeast, primary screen, S. cerevisiae, multiplex flow cytometry, MLPCN library | GFP response vs DMSO, % at 10 µM | 3 h; median GFP as percent of DMSO wells | AID 2023, 2009 | 0.34% of 320,000 active;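 active = GFP response vs DMSO above a set limit, about the screen mean plus 3 SD, cut at about 150% in these data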
JMJD2C inh = inhibitors of GASC-1 histone demethylase, primary screen, biochemical, fluorescence, DELFIA europium; Lysine-specific demethylase 4C (Homo sapiens), Q9H3R0; GST-JMJD2C(1-420) H3K9me3 demethylation; inhibition, % at 2.35 µM; 0.069% of 330,000 active; AID 2099, 2009;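 active = more than half of a compound's replicate wells show inhibition beyond 50%, single wells judged on their own value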;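 note: signal counts dimethyl H3K9 product captured on neutravidin plate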
Target sequence (Q9H3R0 1-420 limits assumed): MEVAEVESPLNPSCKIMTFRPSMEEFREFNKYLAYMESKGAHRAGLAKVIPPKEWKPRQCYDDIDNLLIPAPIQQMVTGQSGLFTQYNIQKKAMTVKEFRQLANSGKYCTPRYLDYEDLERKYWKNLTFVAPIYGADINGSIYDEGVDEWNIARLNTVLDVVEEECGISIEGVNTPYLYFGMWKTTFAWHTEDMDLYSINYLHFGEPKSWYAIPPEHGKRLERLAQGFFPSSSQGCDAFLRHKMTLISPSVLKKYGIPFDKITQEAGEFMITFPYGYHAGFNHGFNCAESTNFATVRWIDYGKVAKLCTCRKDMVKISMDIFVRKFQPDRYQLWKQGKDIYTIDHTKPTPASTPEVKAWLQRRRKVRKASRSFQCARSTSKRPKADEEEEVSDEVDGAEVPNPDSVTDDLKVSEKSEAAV
LAP4-GFP pick2 = LAP4-GFP expression modulators in yeast, confirmation, cell-based, second cherry pick, flow cytometry; shares compounds with LAP4 TOR yeast; S. cerevisiae LAP4-GFP strain, 3 h; GFP response vs DMSO, % at 10 µM; 20% of 590 active; AID 2621, 2010;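 active = GFP signal as percent of the solvent control above about 150%, meaning raised reporter expression, limit read from the data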
MEP2-GFP pick2 = modulators of MEP2-GFP levels in yeast, confirmation, S. cerevisiae, flow cytometry GFP, second cherry picks. GFP response vs DMSO, % at 10 µM. S. cerevisiae MEP2-GFP strain, 3 h. 10% of 590 active. AID 2622, 2010. shares compounds with LAP4 TOR yeast;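 active = GFP signal above 150% of the solvent control wells, that is a rise of more than half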;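 note: median channel GFP fluorescence of all gated yeast cells per well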
RPL19A-GFP pick2 = RPL19A-GFP modulators in TOR pathway yeast, confirmation, cell-based, S. cerevisiae, flow cytometry, second cherry pick; shares compounds with LAP4 TOR yeast; S. cerevisiae RPL19A-GFP strain, 3 h; active compounds read low; 100% means same as DMSO wells; GFP response vs DMSO, % at 10 µM; 3% of 590 active; AID 2623, 2010;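 active = under 65% GFP response relative to DMSO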;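 note: median GFP channel fluorescence per well over the all cells gate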
CIT2-GFP pick2 = modulators of CIT2-GFP expression in yeast, confirmation, flow cytometry, second cherry pick, single plex; shares compounds with LAP4 TOR yeast; S. cerevisiae CIT2-GFP strain, 3 h; DMSO control wells read 100%; GFP response vs DMSO, % at 10 µM; 8% of 590 active; AID 2624, 2010;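 active = GFP response vs DMSO above about 150%, limit read from the data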;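 note: median green fluorescence per well over all gated yeast cells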
AGP1 GFP CP2 = AGP1-GFP expression modulators, hit retest, confirmation, cell-based, flow cytometry, S. cerevisiae, cherry pick set 2; 590 tested, under 10 active; shares compounds with LAP4 TOR yeast; S. cerevisiae AGP1-GFP strain, 3 h; AID 2643, 2010; percent response vs DMSO, % at 10 µM;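 active = over 150 percent of DMSO response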;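 note: median GFP channel fluorescence over all cells without mother daughter split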
Yeast autofluor = compound autofluorescence in yeast s288c, dose response, artefact control for yeast TOR pathway GFP screen, s288c strain. shares compounds with LAP4 TOR yeast. S. cerevisiae s288c, 520 nm autofluorescence, flow cytometry, 3 h; active compounds read high; zero means same as solvent-only cells. fluorescence change (kMESF span) at 33 µM. 610 tested, under 10 active. AID 2757, 2010;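 active = fluorescence span over the dose series, or activity score, above about 33, limit read from the data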
Hits are given with their value; – = inactive; · = not tested or not shown. An excerpt weighted towards active compounds, which were near 0.97% of everything screened.

SMILES | CIT2-GFP yeast | MEP2-GFP yeast | RPL19A TOR yeast | AGP1-GFP MLPCN | LAP4 TOR yeast | JMJD2C inh | LAP4-GFP pick2 | MEP2-GFP pick2 | RPL19A-GFP pick2 | CIT2-GFP pick2 | AGP1 GFP CP2 | Yeast autofluor
CCOC(=O)CSC1=NC(=O)/C(=C/c2ccc(Br)cc2)S1 | – | – | – | – | 215.8 | – | · | · | · | · | · | –
O=C(NNC(=S)NC(=O)C12CC3CC(CC(C3)C1)C2)c1ccncc1 | · | – | – | – | 181.7 | – | · | · | · | · | · | –
CCOc1ccc(/C=C/C(=O)c2cc(Br)ccc(=O)c2O)cc1 | – | – | – | – | – | – | · | · | · | · | · | ·
O=C(OCC(=O)N1CCC(c2ccccc2)=N1)c1ccc([N+](=O)[O-])s1 | – | – | – | – | – | – | · | · | · | · | · | ·
O=c1c(-c2cccc([N+](=O)[O-])c2)[n+]([O-])c2ccccc2n1O | – | – | – | – | – | – | · | · | · | · | · | ·
O=C(CN1C(=O)CCC1=O)c1ccc(-c2ccccc2)cc1 | – | – | – | – | – | – | · | · | · | · | · | ·
Cc1cccc(C(C)C)c1NS(=O)(=O)c1cn(C)nc1C | – | – | – | – | – | – | · | · | · | · | · | ·
FC(F)(F)c1ccccc1NC(=S)Nn1cnnc1 | – | – | – | – | – | – | · | · | · | · | · | ·
CC(=O)Oc1oc(-c2ccccc2)nc1C=Nc1ccc(N(C)C)cc1 | – | – | – | – | – | – | · | · | · | · | · | –
COc1cccc(/C=C/C(=O)c2c(O)cc(C)oc2=O)c1O | – | – | – | – | 243 | – | · | · | · | · | · | –
COc1ccc(C=C2C(=O)c3ccccc3C2=O)cc1O | – | – | – | – | – | – | – | – | – | – | – | –
Cc1ccc(C(=O)Sc2cccccc2=O)cc1 | – | – | – | – | 243.6 | – | · | · | · | · | · | –
O=C(C1COc2ccccc2O1)N1CCN(c2ccc(C(F)(F)F)cn2)CC1 (centres undefined) | – | – | – | – | – | – | · | · | · | · | · | ·
COc1ccc(NC(=O)CN2C(=O)COc3ccccc32)cc1OC | – | – | – | – | – | – | · | · | · | · | · | ·
COc1ccccc1NC(=O)c1ccc(NC(=O)CSc2nc(N)cc(=O)[nH]2)cc1 | – | – | – | – | – | – | · | · | · | · | · | ·

Assay outcomes deposited in PubChem by several laboratories.
